Laboratory results: PubChem BioAssay (EPA / NIEHS)
Several values for one entry are separate records, joined by “and”; a condition that tells them apart may be missing. Identical values can stand only once. Records with an inconclusive call do not appear. The source holds several records for some structures; these can differ, active in one and inactive in another. Activity calls are given as the source filed them. The calls were made as follows, unless noted: active = hit-call score of the fitted dose curve at least 0.9, where 1 is the maximum; inactive = score below 0.9.

Key:
[1] = CCTE_Mundy_HCI_hNP1_CellTiter: CCTE's Cell Titer-Glo 2 Assay in human neuroprogenitor cells for Viability, Mundy Lab (AID 2284241; active = hit-call score of the fitted dose curve at least 0.9, where 1 is the maximum;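 as to AC50: a hit is a drop in ATP luminescence versus DMSO meaning reduced viability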)
Method in brief: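 Human neural progenitor cells (hNP1, WA09-derived) were plated on poly-L-ornithine/laminin and grown 40 to 44 hours at 37 °C, 5% CO2 before chemical addition. Twenty-four hours later, ATP was measured by CellTiter-Glo luminescence; loss of signal versus DMSO indicates reduced viability.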

[2] = CCTE_Mundy_HCI_Cortical_Synap_Neur_Matur_NeuronCount: CCTE's Synaptogenesis and Neurite Maturation Assay in rat cortical cells for Neuron Count, Mundy Lab (AID 2284242; active = hit-call score of the fitted dose curve at least 0.9, where 1 is the maximum;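 as to AC50: hits reduce neuron count versus DMSO baseline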)
Method in brief: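 Measured at DIV 12: fluorescently labelled neurons (Hoechst nuclei, MAP2) in rat primary cortical cultures, counted by high-content imaging. AraC suppressed glia from DIV 5; DMSO served as negative control.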

[3] = read-out: Interleukin 17F (IL17F), IL17F (gene 112744); test: BSK_BT_xIL17F: BioMAP Diversity Plus: BT Assay for Interleukin 17F (IL17F) Biomarker Activity (AID 2284243); conditions: primary human B cells with PBMC
Method in brief: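 Secreted IL-17F, read on LumineX xMAP beads, was taken as the endpoint. Cultures combined human B cells and peripheral blood mononuclear cells, sampled 24 hours after dosing, with DMSO serving as negative control.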

[4] = read-out: Actin alpha 1 (ACTA1), ACTA1 (gene 58); test: BSK_MyoF_ACTA1: BioMAP Diversity Plus: MyoF Assay for Actin alpha 1 (ACTA1) Biomarker Activity (AID 2284244); conditions: primary human lung fibroblasts
Method in brief: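 MyoF fibroblast system (human lung); a-SMA quantified via ELISA at 24 h; DMSO-normalised, gain-of-signal endpoint.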

[5] = read-out: Interleukin 2 (IL2), IL2 (gene 3558); test: BSK_BT_xIL2: BioMAP Diversity Plus: BT Assay for Interleukin 2 (IL2) Biomarker Activity (AID 2284245); conditions: primary human B cells with PBMC
Method in brief: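 Co-cultures of primary human B cells and PBMC are treated with chemical and sampled at 24 h. IL-2 secretion is quantified by Luminex xMAP, with DMSO-treated wells as baseline.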

[6] = read-out: Basic fibroblast growth factor (bFGF), FGF2 (gene 2247); test: BSK_MyoF_bFGF: BioMAP Diversity Plus: MyoF Assay for Basic fibroblast growth factor (bFGF) Biomarker Activity (AID 2284246); conditions: primary human lung fibroblasts
Method in brief: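 Fibroblasts from human lung, 24 h dosing. bFGF by ELISA; gain of signal over DMSO.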

[7] = read-out: Collagen IV, COL4A1 (gene 1282); test: BSK_MyoF_CollagenIV: BioMAP Diversity Plus: MyoF Assay for Collagen IV Biomarker Activity (AID 2284247); conditions: primary human lung fibroblasts
Method in brief: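 Lung fibroblasts (human primary) treated with chemicals were assayed after 24 h for Collagen IV using an ELISA, with DMSO serving as negative control and baseline for a positive-direction fit.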

[8] = read-out: Monokine induced gamma interferon (MIG), CXCL9 (gene 4283); test: BSK_KF3CT_MIG: BioMAP Diversity Plus: KF3CT Assay for Monokine induced gamma interferon (MIG) Biomarker Activity (AID 2284248); conditions: primary human keratinocytes with fibroblasts
Method in brief: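 ELISA read-out of MIG after 24 h chemical exposure of human skin primary co-culture (keratinocytes, foreskin fibroblasts). Gain of signal relative to DMSO negative control was analysed.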

[9] = read-out: Vascular cell adhesion molecule 1 (VCAM1), VCAM1 (gene 7412); test: BSK_BF4T_VCAM1: BioMAP Diversity Plus: BF4T Assay for Vascular cell adhesion molecule 1 (VCAM1) Biomarker Activity (AID 2284249); conditions: primary human bronchial epithelial cells with fibroblasts
Method in brief: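 Cell-surface VCAM-1 quantified by ELISA after 24 h chemical exposure of human bronchial epithelial/dermal fibroblast co-cultures, with SRB staining in parallel wells for cytotoxicity; DMSO baseline, positive-direction fitting.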

[10] = read-out: Collagen I, COL1A1 (gene 1277); test: BSK_hDFCGF_CollagenI: BioMAP Diversity Plus: hDFCGF Assay for Collagen I Biomarker Activity (AID 2284250); conditions: primary human foreskin fibroblasts
Method in brief: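 Readout: Collagen I by ELISA after 24 h compound treatment of primary human foreskin fibroblasts. Endpoint analysed for increases relative to DMSO; total protein by SRB in parallel wells flagged cytotoxicity.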

[11] = read-out: Interferon-inducible T-cell alpha chemoattractant (ITAC), CXCL11 (gene 6373); test: BSK_hDFCGF_ITAC: BioMAP Diversity Plus: hDFCGF Assay for Interferon-inducible T-cell alpha chemoattractant (ITAC) Biomarker Activity (AID 2284251); conditions: primary human foreskin fibroblasts
Method in brief: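 I-TAC levels were read by ELISA on human dermal foreskin fibroblast primary cultures 24 h after dosing, analysed against DMSO in the positive direction. Cytotoxicity was assessed alongside by sulforhodamine B total-protein staining.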

[12] = read-out: Plasminogen activator inhibitor-1 (PAI1), SERPINE1 (gene 5054); test: BSK_KF3CT_PAI1: BioMAP Diversity Plus: KF3CT Assay for Plasminogen activator inhibitor-1 (PAI1) Biomarker Activity (AID 2284252); conditions: primary human keratinocytes with fibroblasts
Method in brief: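 In this co-culture of primary human keratinocytes and foreskin fibroblasts, PAI-1 was measured by ELISA at 24 h and fitted upward from DMSO.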

[13] = read-out: Monocyte Chemoattractant Protein-1 (MCP1), CCL2 (gene 6347); test: BSK_IMphg_MCP1: BioMAP Diversity Plus: IMphg Assay for Monocyte Chemoattractant Protein-1 (MCP1) Biomarker Activity (AID 2284253); conditions: primary human endothelial cells with macrophages
Method in brief: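 ELISA readout of MCP-1 at 24 hours in IMphg co-cultures of venular endothelial cells and macrophages, normalised to DMSO; parallel cultures stained with sulforhodamine B for overt cytotoxicity.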

[14] = read-out: Interleukin-8 (IL8), CXCL8 (gene 3576); test: BSK_KF3CT_IL8: BioMAP Diversity Plus: KF3CT Assay for Interleukin-8 (IL8) Biomarker Activity (AID 2284254); conditions: primary human keratinocytes with fibroblasts
Method in brief: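 IL-8 read-out: ELISA, 24 h post-dose, human skin primary co-culture (keratinocytes + foreskin fibroblasts). DMSO = baseline; positive-direction fit.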

[15] = read-out: Macrophage Inflammatory Protein-1 Alpha (MIP1a), CCL3 (gene 6348); test: BSK_IMphg_MIP1a: BioMAP Diversity Plus: IMphg Assay for Macrophage Inflammatory Protein-1 Alpha (MIP1a) Biomarker Activity (AID 2284255); conditions: primary human endothelial cells with macrophages
Method in brief: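 MIP-1a protein levels were quantified by ELISA after 24 h treatment of human endothelial cell–macrophage co-cultures, compared with DMSO. Parallel cultures were fixed with TCA and stained with 0.1% SRB to gauge overt cytotoxicity.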

[16] = read-out: Plasminogen activator inhibitor-1 (PAI1), SERPINE1 (gene 5054); test: BSK_MyoF_PAI1: BioMAP Diversity Plus: MyoF Assay for Plasminogen activator inhibitor-1 (PAI1) Biomarker Activity (AID 2284256); conditions: primary human lung fibroblasts
Method in brief: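 MyoF lung fibroblasts, human primary; compound 24 h; PAI-1 ELISA; positive-direction fit vs DMSO baseline; parallel SRB total-protein staining for cytotoxicity.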

CD69, CD69 (gene 969) = test: BSK_IMphg_CD69: BioMAP Diversity Plus: IMphg Assay for CD69 Biomarker Activity (AID 2284257); conditions: primary human endothelial cells with macrophages
Method in brief: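 Readout is ELISA for CD69 in primary human venular endothelial cell/macrophage co-culture, taken at 24 h post-dosing. SRB staining of parallel cultures gauged overt cytotoxicity; signal increase versus DMSO defined activity.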

[17] = read-out: Eotaxin 3, CCL26 (gene 10344); test: BSK_BF4T_Eotaxin3: BioMAP Diversity Plus: BF4T Assay for Eotaxin 3 Biomarker Activity (AID 2284258); conditions: primary human bronchial epithelial cells with fibroblasts
Method in brief: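 ELISA measurement of Eotaxin-3 after 24 h chemical exposure in a bronchial epithelial/dermal fibroblast co-culture, with DMSO as baseline. Parallel SRB staining (0.1% SRB after 10% TCA fixation, 560 nm) flagged overt cytotoxicity.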

[18] = read-out: Monocyte Chemoattractant Protein-1 (MCP1), CCL2 (gene 6347); test: BSK_BF4T_MCP1: BioMAP Diversity Plus: BF4T Assay for Monocyte Chemoattractant Protein-1 (MCP1) Biomarker Activity (AID 2284259); conditions: primary human bronchial epithelial cells with fibroblasts
Method in brief: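 MCP-1 ELISA readout taken 24 h after dosing in the BF4T system (bronchial epithelial cells plus dermal fibroblasts). Parallel SRB total-protein staining flagged cytotoxicity; DMSO served as baseline, positive fitting direction.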

[19] = read-out: Intercellular Adhesion Molecule 1 (ICAM1), ICAM1 (gene 3383); test: BSK_BF4T_ICAM1: BioMAP Diversity Plus: BF4T Assay for Intercellular Adhesion Molecule 1 (ICAM1) Biomarker Activity (AID 2284260); conditions: primary human bronchial epithelial cells with fibroblasts
Method in brief: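 ICAM-1 levels measured by ELISA after 24 h chemical treatment of bronchial epithelial cell/dermal fibroblast co-cultures, read against DMSO baseline. Overt cytotoxicity checked in parallel cultures by sulforhodamine B staining.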

Measured: AC50

CCC(C)(C)C(=O)OC1=C(c2ccc(Cl)cc2Cl)C(=O)OC12CCCCC2
inactive: [1] | [2]

COP(=S)(OC)Oc1ccc([N+](=O)[O-])cc1
active: [2] 22.1 µM
inactive: [1]

O=S(=O)(O)C(F)(F)C(F)(F)C(F)(F)C(F)(F)C(F)(F)C(F)(F)C(F)(F)C(F)(F)F
active: [11] 30 µM and 38.1 µM | [12] 24.4 µM [middle of 4 runs] | CD69, CD69 (gene 969) 30 µM | [17] 17.2 µM and 1.82 µM | [18] 44.6 µM
inactive: [1] | [2] | [3] | [4] | [5] | [6] | [7] | [8] | [9] | [10] | [11] | [13] | [14] | [15] | [16] | CD69, CD69 (gene 969) | [17] | [18] | [19]

CNC(=O)CSP(=S)(OC)OC
active: [2] 50 µM
inactive: [1] | [2]

O=C(O)C(F)(F)C(F)(F)C(F)(F)C(F)(F)C(F)(F)C(F)(F)C(F)(F)F
inactive: [2] | [3] | [4] | [5] | [6] | [8] | [9] | [10] | [11] | [12] | [13] | [14] | [15] | [16] | CD69, CD69 (gene 969) | [17] | [18] | [19]
active: [7] 31.6 µM [middle of 4 runs] | [18] 50.1 µM

CC[C@H](C)[C@H]1O[C@]2(C=C[C@@H]1C)C[C@@H]1C[C@@H](C/C=C(\C)[C@@H](O[C@H]3C[C@H](OC)[C@@H](O[C@H]4C[C@H](OC)[C@@H](O)[C@H](C)O4)[C@H](C)O3)[C@@H](C)/C=C/C=C3\CO[C@@H]4[C@H](O)C(C)=C[C@@H](C(=O)O1)[C@]34O)O2 (tested in a mixture with another compound)
active: [1] 3.34 µM | [2] 1.55 µM

COP(=O)(OC)OC=C(Cl)Cl
active: [2] 81.4 µM
inactive: [1]

CC(C)N(C(=O)COc1nnc(C(F)(F)F)s1)c1ccc(F)cc1
inactive: [1]

CC1(C)C(C=C(Cl)Cl)C1C(=O)OC(C#N)c1ccc(F)c(Oc2ccccc2)c1 (centres undefined)
inactive: [1]
active: [2] 49.9 µM

ClC1C(Cl)C(Cl)C(Cl)C(Cl)C1Cl (centres undefined)
active: [3] 20 µM | [4] 28.5 µM | [5] 31.9 µM | [16] 0.295 µM
inactive: [3] | [4] | [5] | [6] | [7] | [16]

CC1(c2ccc(Oc3ccccc3)cc2)OC(=O)N(Nc2ccccc2)C1=O (centres undefined)
active: [1] 10.9 µM | [2] 10.9 µM

O=C(O)COc1ccc(Cl)cc1Cl
inactive: [1]

O=[N+]([O-])/N=C1\NCCN1Cc1ccc(Cl)nc1
inactive: [1]

O=S1OCC2C(CO1)C1(Cl)C(Cl)=C(Cl)C2(Cl)C1(Cl)Cl (centres undefined)
active: [1] 12 µM | [2] 22.5 µM
